Data from PubChem BioAssay (NCATS).
Inconclusive results are not listed. Calls of active or inactive are those of the source. Calls follow the shape of the dose curve; as a rule, active = well fitted cell-killing curve with a large enough effect; inconclusive = small, poorly fitted or top-dose-only effect; inactive = flat fitted curve, though single readings scatter.

experiment: Cellular viability qHTS for adrenocortical cancer (ACC) cell line NCI-H295R (AID 1963990); conditions: CellTiter-Glo ATP luminescence, 48 h; series mostly up to 46.1 µM; activity change, negative = viability loss: at the top concentration; also: nearly all actives have a fitted effect of over 60% in size;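 as to activity change, negative = viability loss: 0% = DMSO only wells and -100% = full killing with cytotoxic reference compound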
Summary of the method: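 Luminescent ATP read-out (CellTiter-Glo, 20 min RT) after 48 h drug exposure of NCI-H295R cells; a titration up to 46 uM final. Data normalized to doxorubicin (100% inhibition) and DMSO (0%); 4-parameter fit gives IC50, max response.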
Potency is read from the fitted curve at half-maximal effect.

SMILES	activity change, negative = viability loss	Potency
CCOC(=O)C(c1c(O)c2ccccc2oc1=O)c1c(O)c2ccccc2oc1=O	-5.28% (inactive)	
CCC(=O)C(CCN(C)C)(c1ccccc1)c1ccccc1	-26.2% (inactive)	
Cc1ccccc1-n1c(Cn2cnc3c(N)ncnc32)nc2cccc(C)c2c1=O	3.3% (inactive)	
CC(C)[N+](C)(CCC(C(N)=O)(c1ccccc1)c1ccccc1)C(C)C	-3.69% (inactive)	
CC(C)=CCOc1c2occc2cc2ccc(=O)oc12	-26.1% (inactive)	
N#CC(C#N)=Cc1ccc(O)c(O)c1	-16.7% (inactive)	
CCOC(=O)C1(c2ccccc2)CCN(CCc2ccc(N)cc2)CC1	0.524% (inactive)	
CN1C(=S)CN=C(c2ccccc2)c2cc(Cl)ccc21	-25% (inactive)	
CC(O)(CS(=O)(=O)c1ccc(F)cc1)C(=O)Nc1ccc(C#N)c(C(F)(F)F)c1 (configuration not stated)	-11.1% (inactive)	
CC(CCc1ccccc1)NC(C)C(O)c1ccc(O)cc1 (configuration not stated)	-5.57% (inactive)	
CNC(C)Cc1ccc2c(c1)OCO2 (configuration not stated)	1.2% [at 92.7 µM] (inactive)	
CN[C@@H]1C[C@H]2O[C@@](C)([C@@H]1OC)n1c3ccccc3c3c4c(c5c6ccccc6n2c5c31)C(=O)NC4		282 nM (active)
